BAZ2B block – BAZ2B (human) inhibition. AlphaScreen BAZ2B-H3K14Ac peptide displacement. Potency, µM (titrated, usually from 114 µM), inactives show at the top dose activity change, negative = inhibition, usual class: inhibitors. 360,000 tested, 4.4% active. AID 504333; also: % is scaled to controls: 0 for no effect and ±100 for the full control effect; nearly all actives have a fitted effect of over 60% in size
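BAZ2B 50 nM plus b-H3(5-23)K14Ac 50 nM, PBS pH 7.4/0.01% Tween-20, 30 min RT; compound added (max 110 uM), 30 min RT; streptavidin donor/Ni-chelate acceptor beads 10 ug/mL final, 20 min dark; AlphaScreen read.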
PLK1 PBD block – inhibitors of human PLK1 polo-box domain binding; Plk1 PBD binding of FITC phosphopeptide, fluorescence polarization; Potency, µM, inactives show max response, negative = inhibition, usual class: inhibitors; AID 720504; 360,000 tested, 2.8% active; also: series mostly up to about 57 µM; % is scaled to controls: 0 for no effect and ±100 for the full control effect; nearly all actives have a fitted effect of over 65% in size
JMJD2A Tudor inh – JMJD2A Tudor domain (human) inhibition | O75164 | AlphaScreen JMJD2A-Tudor / H3K4me3 peptide binding | Potency, µM (titrated, usually from 114 µM), inactives show at the top dose activity change, negative = inhibition, actives largely listed as inhibitors | 390,000 tested, 4.4% active | AID 504339; also: % is scaled to controls: 0 for no effect and ±100 for the full control effect; nearly all actives have a fitted effect of over 50% in size
G9a block – inhibitors of human histone lysine methyltransferase G9a. G9a H3K9 monomethylation, AlphaScreen, 2 h. Potency, µM (top dose mostly 102 µM), inactives show top-dose activity, negative = inhibition, hits mostly inhibitors. 350,000 tested, 8.8% active. AID 504332; also: % is scaled to controls: 0 for no effect and ±100 for the full control effect; nearly all actives have a fitted effect of over 75% in size
Target sequence (Q96KQ7 913-1193 limits assumed): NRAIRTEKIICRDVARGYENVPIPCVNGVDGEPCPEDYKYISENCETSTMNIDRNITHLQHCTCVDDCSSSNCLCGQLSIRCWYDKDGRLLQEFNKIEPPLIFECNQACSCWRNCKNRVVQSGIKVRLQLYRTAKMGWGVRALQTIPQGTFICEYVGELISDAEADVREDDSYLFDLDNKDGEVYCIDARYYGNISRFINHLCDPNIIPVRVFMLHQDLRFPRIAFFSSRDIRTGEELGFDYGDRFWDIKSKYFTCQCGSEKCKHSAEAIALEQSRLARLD
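G9a (20 nM) preincubated 15 min RT with compounds, then 500 nM biotinylated H3K9 peptide and 20 uM SAM added; 2 h RT reaction. Monomethyl-H3K9 product detected by AlphaScreen with anti-H3K9me1 antibody, streptavidin donor and anti-rabbit IgG acceptor beads.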
VDR inhibitor – vitamin D3 receptor (human) inhibition; P11473; VDR-SRC2-3 peptide fluorescence polarization, 2 h; AID 504847; 400,000 tested, 0.93% active; Potency, µM, inactives show max response, negative = inhibition, actives largely listed as inhibitors; also: % is scaled to controls: 0 for no effect and ±100 for the full control effect
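Fluorescence polarization assay measuring small-molecule disruption of VDR binding to the coregulator peptide SRC2-3. Compounds were pin-transferred (23 nl) into the reagent mix and incubated 2 h at room temperature before reading.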
HP1b binding inh – inhibitors of HP1-beta chromodomain binding to methylated histone tails. Potency, µM (series often up to 114 µM), without a hit: at the top dose activity change, negative = inhibition, hits mostly inhibitors. P83916. 390,000 tested, 0.56% active. AlphaScreen HP1-beta / biotin-H3K9me3 peptide binding; also: nearly all actives have a fitted effect of over 70% in size
Target sequence (P83916 whole entry, looked up): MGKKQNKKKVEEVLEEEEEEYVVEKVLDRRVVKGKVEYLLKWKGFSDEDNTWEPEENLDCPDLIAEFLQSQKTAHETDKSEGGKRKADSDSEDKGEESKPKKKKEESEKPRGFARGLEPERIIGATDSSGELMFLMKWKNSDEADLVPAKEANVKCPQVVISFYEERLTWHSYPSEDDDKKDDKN
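HP1-beta protein (50 nM final) preincubated 30 min at room temperature with biotinylated H3(1-18)K9me3 peptide (50 nM) in PBS pH 7.4, 0.01% Tween-20, then compound added for 30 min. AlphaScreen streptavidin donor/nickel chelate acceptor beads (10 ug/mL final), 30 min dark, luminescence read.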
The depositor's hits bear a star; ? = inconclusive; . = no result given; ! = not active in a repeat; [ ] = another dose, or the depositor's remark. Sampled rows, rich in hits. Any-hit rate of the full collection: about 11%. Calls follow the shape of the dose curve; as a rule, active = well fitted curve in the direction sought with a large enough effect; inconclusive = small, poorly fitted or top-dose-only effect, or another doubt; inactive = no such curve, though single readings can be large; an effect the other way counts as inactive or inconclusive. Potency is read from the fitted curve at half-maximal effect.

SMILES	BAZ2B block	PLK1 PBD block	JMJD2A Tudor inh	G9a block	VDR inhibitor	HP1b binding inh
C=CCc1cccc(/C=N/NC(=O)CCC(=O)Nc2ccc(C)cc2)c1O	-1.8%	-0.3%	6.0%	30.4%[59 µM]	-20.5%	38.8%
Cc1cccc2sc(NNC(=O)c3ccc(S(=O)(=O)N4CCCC(C)C4)cc3)nc12 (stereo not drawn)	10.5%	-14.1%	11.2µM*	25.1µM*	2.1%	-24.4%
C=CCNC(=S)N/N=C/c1ccc(-c2cc(Cl)ccc2Cl)o1	-23.7%	-5.7%	-10.7%	-33.5%	10.2%	31.5%
C=CCOc1cccc(C2/C(=C(\O)c3ccc4c(c3)OCCO4)C(=O)C(=O)N2CCN2CCOCC2)c1 (stereo not drawn)	?	-7.9%	-22.9%	39.8µM*	-12.7%	48.1%
CC1CCC(C#N)(N(C)C(=O)CSc2nnc(C3CC3)n2C2CC2)CC1 (stereo not drawn)	16.2%	-1.3%	-15.4%	-5.9%[2.33 µM]	-13.4%	20.9%
O=C(C=Cc1ccc2c(c1)OCO2)c1ccccc1	.	-5.0%	13.1%	.	39.8µM*	53.9%
COc1cccc(-c2nnc(NC(=O)c3cccc(F)c3)o2)c1	2.6%	5.3%	-29.7%	30.1%[12.7 µM]	-2.2%	42.0%
O=C(NCCOc1ccccc1)O[C@@H]1C(=O)c2cc(Br)ccc2O[C@H]1c1ccc2c(c1)OCO2	.	.	.	.	6.5%	.
NC(=O)C[C@@H]1NC(=O)c2cc([N+](=O)[O-])cc(F)c2NCCCC[C@@H](C(N)=O)NC(=O)[C@H](CO)NC1=O	?	.	.	50.1µM*	.	.
COC(=O)Nc1nc(C)c(C(=O)N(C)C)s1	-1.7%	0.8%	-7.1%	-10.7%[12.7 µM]	9.9%	52.0%
N/C(=N\OC(=O)c1ccc(Cl)cc1Cl)c1ccccn1	0.8%	?	-17.5%	89.1µM*	-10.8%	18.4%
Cc1cc(NC2CCCCC2)nc(-n2nc(C)cc2C)n1	.	.	.	37.8%[59 µM]	2.3%	.
CC(=O)Nc1ccc(C(=O)N2CCCC(c3cc(C(=O)NCc4ccccc4)no3)C2)cc1 (stereo not drawn)	.	-10.3%	.	.	.	.
CC1CCN(CCOCCSc2ccc(Cl)cc2)CC1	50.1µM*	-15.2%	7.08µM*	.	-9.3%	?
CCOC(=O)CNC1CC(=O)N(c2cccc(Cl)c2)C1=O (stereo not drawn)	-5.3%	-14.0%	?	10µM*	18.6%	33.8%
COc1cccc(NC(=O)CCc2nc3c(C)nn(-c4ccc(C)cc4)c3n(C)c2=O)c1	-19.9%	.	-11.9%	-23.7%[59 µM]	1.0%	-6.1%
Cc1ccc(OCC(=O)N2CCN(C(=O)CCC3CCCC3)CC2)cc1	9.3%	-0.4%	-3.6%	5.1%[59 µM]	-4.6%	18.6%
CN(C(=O)/C=C/c1ccc([N+](=O)[O-])s1)c1ccccc1	39.8µM*	?	?	44.7µM*	-15.2%	-14.3%
COc1ccc(CCOC(=O)c2ccc(N)c([N+](=O)[O-])c2)cc1	?	-11.7%	?	?	-2.0%	-6.0%
O=C(N/N=C\c1ccc(CN(Cc2ccc(Cl)cc2)S(=O)(=O)c2ccccc2)o1)C(=O)Nc1ccc(F)cc1	0.1%	26.7µM*	-26.0%[11.4 µM]	?	-22.0%	-13.0%
O=C(NCc1ccco1)/C(=C\c1ccco1)NC(=O)c1ccco1	10.3%	-5.8%	-20.1%	44.7µM*	-8.6%	23.3%
COc1cc(/C=N/Nc2ccccn2)cc(OC)c1O	-17.0%	-21.7%	-25.4%	28.2µM*	-2.5%	14.6%
COc1ccccc1CCN1CCCC(CN(C)C(=O)CCC(N)=O)C1 (stereo not drawn)	5.5%	-18.3%	-2.3%	.	27.4%	8.4%
COc1ccc(C=O)cc1CSc1ccccn1	14.0%	23.8µM*	3.2%	.	3.5%	28.8%
COc1ccc(C2(CNC(=O)/C=C/c3ccco3)CCCC2)cc1OC	?	?	-25.2%	?	?	11.3%
SMILES	BAZ2B block	PLK1 PBD block	JMJD2A Tudor inh	G9a block	VDR inhibitor	HP1b binding inh
CCN1CCOC(=O)C1CC(=O)Nc1ccc(C)c(Cl)c1 (stereo not drawn)	-22.5%	.	-16.0%	2µM*	-17.6%	22.9%
Cc1ccccc1NC(=O)CSc1ccsc1[N+](=O)[O-]	39.8µM*	?	25.1µM*	?	-13.4%	?
O=C(CNCc1ccccc1Cl)Nc1ccc2c(c1)OCCO2	56.2µM*	-0.2%	28.2µM*	.	-20.8%	?
Cc1c(C(=O)Nc2ccc(F)cc2)cn2c(nc3ccccc32)c1C#N	-3.0%	3.5%	11.6%	-0.8%[59 µM]	2.5%	19.7%
COc1ccccc1CN1C[C@@H]2C[C@@H](c3ccccc3C)N3CCC[C@@]23C1=O	-10.9%	-11.5%	-28.3%	5.1%	8.1%	6.2%
Cc1ccc(OCCN2CCC2(C)C(=O)NCc2ccc(C(F)(F)F)cc2)cc1 (stereo not drawn)	.	3.5%	.	.	.	.
O=C(Cc1ccc(F)cc1)N/N=C/c1ccc(-c2ccc(Cl)c(C(=O)O)c2)o1	-14.2%	-8.2%	-26.1%	?	-10.0%	64.7%
Cc1ccc(C(=O)NCCc2ccccc2)cc1S(=O)(=O)N1CCOCC1	2.3%	1.7%	8.8%	2.3%[12.7 µM]	6.1%	29.0%
Cc1ccc2cc(CN(CCCO)S(=O)(=O)c3cccc4nsnc34)c(=O)[nH]c2c1	-0.9%	-9.0%	-13.4%	?	15.3%	16.4%
COC(=O)c1sccc1NS(=O)(=O)c1ccccc1	-1.8%	0.0%	18.2%	76.8%	14.9%	62.8%
O=c1c2c3c(sc2[nH]c(=S)n1Cc1ccco1)CCC3	44.7µM*	?	-16.2%[11.4 µM]	14.1µM*	-5.7%	2.1%
CCOC(=O)C1CCN(C(=O)Cn2c(=O)cc(C)c3c(C)nn(C)c32)CC1	-11.9%	.	-11.7%	1.2%[59 µM]	14.4%	50.0%
CCOc1ccc(N=CNc2ccc(OCC)cc2)cc1	?	-1.7%	?	-7.1%	-5.6%	4.9%
CC1=NCC(C)c2ccccc21 (stereo not drawn)	.	-5.5%	.	.	.	.
C=CCc1ccc(OCCCCCN2CCOCC2)c(OC)c1	50.1µM*	2.8%	3.55µM*	12.6µM*	3.1%	?
O=[N+]([O-])c1ccc(-c2cc(-c3ccc(Cl)cc3)n[nH]2)cc1	-37.0%	2.99µM*	?	25.1µM*	?	182.6%
COc1cc(CNn2cn[nH]c2=S)cc(Cl)c1OCc1ccc(F)cc1	1.1%	0.7%	-18.8%	5.62µM*	-3.8%	17.7%
O=[N+]([O-])c1ccc2nc(-c3ccc(Cl)cc3)[nH]c2c1	-3.8%	-19.5%	-20.3%	39.8µM*	-13.8%	11.1%
COCCCNCCOCCOc1c(OC)cccc1OC	6.1%	-9.6%	-7.7%	-46.7%	0.0%	36.2%
Cc1cc(CNC(=O)c2ccc3c(c2)OCO3)c2ccccc2n1	-33.3%	-9.4%	-5.4%	35.5µM*	2.5%	42.6%
O=C1/C(=C2\C(=O)N(Cc3ccc(F)cc3)c3ccccc32)SC(=S)N1CCS(=O)(=O)O	14.1µM*	21.2µM*	10µM*	?	?	?

Assay outcomes as filed in PubChem BioAssay.
